# Measurements published in the supplement of paper PMC3545927.
# This is one part of the list. How many sequences the whole screen found active is unknown.
# Target: furin, P09958
# Assay: furin cleavage Z-score vs untreated control; higher = more cleavage, active = 3.5 or more, inactive = 1 or less, 8 variable residues between constant flanks
# Method in brief: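 The cleavage Z-score was derived for purified furin acting on 8-mer peptides held on magnetic beads and fused to a cDNA oligonucleotide. Digests lasted 7.5, 15 or 30 min at 1:10 enzyme:substrate in 50 mM HEPES pH 7.5 with CaCl2 and NaCl. Sequencing counts of released DNA, log-transformed against furin-free reactions, were lowess-adjusted and scaled by median absolute deviation.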
# Sequence of furin, P09958 (P09958 whole entry): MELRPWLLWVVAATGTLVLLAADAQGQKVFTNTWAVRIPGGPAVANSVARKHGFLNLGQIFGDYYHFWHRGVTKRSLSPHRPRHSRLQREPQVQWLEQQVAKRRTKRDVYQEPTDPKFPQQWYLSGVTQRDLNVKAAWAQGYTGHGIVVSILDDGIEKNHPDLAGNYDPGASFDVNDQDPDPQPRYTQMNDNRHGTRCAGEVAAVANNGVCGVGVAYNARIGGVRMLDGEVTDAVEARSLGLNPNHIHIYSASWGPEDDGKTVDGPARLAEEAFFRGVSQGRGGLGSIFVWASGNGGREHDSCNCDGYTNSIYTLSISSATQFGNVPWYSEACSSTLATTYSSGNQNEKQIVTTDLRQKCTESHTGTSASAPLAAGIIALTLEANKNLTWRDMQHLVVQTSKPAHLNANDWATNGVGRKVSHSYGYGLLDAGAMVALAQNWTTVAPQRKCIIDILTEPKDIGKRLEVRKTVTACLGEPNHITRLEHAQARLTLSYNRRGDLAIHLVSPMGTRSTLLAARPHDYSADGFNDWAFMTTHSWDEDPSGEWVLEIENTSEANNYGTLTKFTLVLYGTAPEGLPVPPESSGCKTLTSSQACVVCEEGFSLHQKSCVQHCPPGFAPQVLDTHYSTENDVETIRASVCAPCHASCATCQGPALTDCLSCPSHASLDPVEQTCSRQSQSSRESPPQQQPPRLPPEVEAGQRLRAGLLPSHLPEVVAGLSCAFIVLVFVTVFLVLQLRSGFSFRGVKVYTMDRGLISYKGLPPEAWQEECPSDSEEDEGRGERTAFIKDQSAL
Sequence,furin cleavage Z-score (7.5 min),furin cleavage Z-score (15 min),furin cleavage Z-score (30 min)
CAMWPLLLLLAGNASASA [HC557],0.169 (inactive),0.292 (inactive),-0.0686 (inactive)
CAQVLPCSFTAGNASASA [HC497],1.05,-1.13 (inactive),0.347 (inactive)
CAVVCCSMHYAGNASASA [HC2075],-0.613 (inactive),1.54,1.45
CASSTSGITGAGNASASA [HC1338],-0.675 (inactive),-0.0853 (inactive),-0.923 (inactive)
CAELVTSTWVAGNASASA [HC2165],1.19,-1.53 (inactive),0.617 (inactive)
CAQYWRDKRLAGNASASA [FS-1154],0.77 (inactive),0.402 (inactive),0.0823 (inactive)
CAGSLRKKRLAGNASASA [FS-1528],8.24 (active),9.41 (active),8.69 (active)
CALSDRKKRLAGNASASA [FS-1137],4.97 (active),5.99 (active),4.87 (active)
CALPPIIQRLAGNASASA [HC1600],-1.17 (inactive),-0.382 (inactive),-0.2 (inactive)
CALMHRKKRLAGNASASA [FS-351],8.68 (active),11 (active),9.08 (active)
CATPARKKRLAGNASASA [FS-729],7.39 (active),8.85 (active),8.77 (active)
CASVVTSTWVAGNASASA [HC2157],1.21,-0.109 (inactive),0.831 (inactive)
CAGEPGDPDLAGNASASA [HC1357],-1.27 (inactive),-0.0644 (inactive),0.75 (inactive)
CAWVPCHRPSAGNASASA [HC2308],-0.717 (inactive),2.59,0.688 (inactive)
CAEVPCHRESAGNASASA [HC2392],0.318 (inactive),1.09,0.395 (inactive)
CADFSLDPTFAGNASASA [HC892],0.169 (inactive),-0.616 (inactive),-1.12 (inactive)
CATTGEIPFYAGNASASA [HC845],-1.32 (inactive),-1.97 (inactive),0.0887 (inactive)
CAVQEDAASLAGNASASA [HC1535],-1.62 (inactive),-0.428 (inactive),-0.272 (inactive)
CALCSALYVGAGNASASA [HC296],-0.409 (inactive),-0.564 (inactive),0.88 (inactive)
CAMFECSQHLAGNASASA [HC1687],-0.00522 (inactive),-0.149 (inactive),-0.982 (inactive)
CAVVCWSMSYAGNASASA [HC87],-0.794 (inactive),-0.454 (inactive),-0.791 (inactive)
CARSQRSWRLAGNASASA [FS-1162],-0.897 (inactive),-0.415 (inactive),-1.15 (inactive)

Sequence,furin cleavage Z-score (7.5 min),furin cleavage Z-score (15 min),furin cleavage Z-score (30 min)
CATPRRQKRLAGNASASA [FS-881],9.61 (active),11.3 (active),9.49 (active)
CAGSRRWGRYAGNASASA [FS-167],-0.565 (inactive),1.19,2.01
CAKHNRPRRDAGNASASA [FS-602],12.5 (active),11.7 (active),9.21 (active)
CAPGPRPRRDAGNASASA [FS-472],14.1 (active),15 (active),10.8 (active)
CAGSRRPRRDAGNASASA [FS-789],13.1 (active),13 (active),10.2 (active)
CAPLARAAWEAGNASASA [HC1566],0.967 (inactive),1.75,0.234 (inactive)
CAPLARPRRDAGNASASA [FS-556],9.88 (active),7.62 (active),6.73 (active)
CARSPRPRGDAGNASASA [FS-3090],0.374 (inactive),-0.595 (inactive),0.318 (inactive)
CAPEPREQRDAGNASASA [FS-1045],-0.201 (inactive),-0.175 (inactive),-0.45 (inactive)
CAMMECSQHLAGNASASA [HC1686],-0.328 (inactive),0.731 (inactive),0.7 (inactive)
CAEVVTVTWVAGNASASA [HC143],-0.0202 (inactive),-1.22 (inactive),0.0435 (inactive)
CASIEPLDLPAGNASASA [HC1597],-0.888 (inactive),1.4,-0.00883 (inactive)
CARNFRFLSSAGNASASA [FS-3004],-0.151 (inactive),-0.288 (inactive),-1.62 (inactive)
CARRRRSRSSAGNASASA [FS-3263],8.31 (active),9.52 (active),8.33 (active)
CARRERSIKSAGNASASA [FS-863],3.74 (active),6.21 (active),7 (active)
CAPRRRARSLAGNASASA [FS-2479],10.9 (active),12.2 (active),10.3 (active)
CARRWRSLRPAGNASASA [FS-1924],-0.388 (inactive),2.12,2.35
CARRYRGNDSAGNASASA [FS-3072],-0.0765 (inactive),-0.858 (inactive),-0.417 (inactive)
CARRRRARSSAGNASASA [FS-3061],9.64 (active),8.93 (active),6.98 (active)
CAAPQGSRSLAGNASASA [HC717],-0.871 (inactive),-1.2 (inactive),0.343 (inactive)
CATTPCEGSWAGNASASA [HC73],0.057 (inactive),0.658 (inactive),0.0884 (inactive)
